Reference: PubChem BioAssay (NCI)
Compounds without any hit were thinned out: in the full panel of roughly 79,000, 15% have a hit. Values without a mark were called inactive. Activity calls are given as the source filed them. Rule as the data show it: active = growth inhibition above about 70%; inactive = the rest.

Experiment: NCI Yeast Anticancer Drug Screen. Data for the mlh1 rad18 strain (AID 175)
Settings: S. cerevisiae mlh1 rad18 strain growth inhibition; at 50.0 µM; stronger effect = higher value
Experimental: Growth inhibition of yeast strains with defined genetic alterations is measured as a screen for potential anti-cancer activity. Selected strains with alterations in DNA damage repair or cell cycle control were exposed to compounds and growth inhibition was measured relative to vehicle treated controls. The strain used in this assay is mlh1 rad18
For CC(/C=N\Nc1ccc([N+](=O)[O-])cc1)=N/N=C(N)N, the growth inhibition was 18.7%. Work on COc1ccc(-c2nc(SCc3ccc(Cl)cc3)[nH]c(=O)c2CCO)cc1 yielded a growth inhibition of 10.4%. COC(=O)CC1(C(=O)OC)Oc2ccc(Br)cc2C(=O)N1c1cccc(Cl)c1Cl (stereo not given) gave a growth inhibition of 54.1%. Work on c1cc[n+]2cc3c(ccc4cc5cccc[n+]5cc43)cc2c1 yielded a growth inhibition of 11.6%. COc1ccc(CN2CCCN(Cc3ccc(OC)cc3OC)C2c2cc(OC)ccc2OC)c(OC)c1 gave a growth inhibition of -0.4%. S=C1CSc2c(cnc3ccccc23)N1 gave a growth inhibition of 6.95%. In the case of CCN(CC)CCN(C(=O)c1ccc(F)cc1)c1ccccc1N, the growth inhibition is reported as -23.6%. COc1ccc(-c2cc(=O)c3c(O)cc(O)cc3o2)cc1Oc1ccc(-c2cc(=O)c3c(O)cc(O)cc3o2)cc1 gave a growth inhibition of 5.1%. Compound O=C(O)c1c(O)ccc(O)c1C(=O)O has a growth inhibition of -11.2%. Compound COc1ccc2c(c1OC)C(=O)O[C@@H]2[C@H]1c2c(cc3c(c2OC)OCO3)CCN1C has a growth inhibition of 11.3%. CCOC(=O)c1c(-c2ccc([N+](=O)[O-])cc2)c(C#N)n(-c2ccccc2)c1C showed a growth inhibition of 6.1%. Compound COc1ccc(C=O)c(Br)c1O has a growth inhibition of -16.9%. With CCOC(=O)C12CCCC1(O)N(NC(=O)c1ccccc1)C(C)=C2C(=O)OC (stereo not given) the growth inhibition was -10.2%. CC(=O)N(Cl)c1ccc(N=Nc2ccccc2)cc1F showed a growth inhibition of 6.8%. O=C(O)c1ccc2c([N+](=O)[O-])cccc2n1 showed a growth inhibition of 19.9%. For CNC(=O)n1cnc2ccccc21, the growth inhibition was 25.3%. Compound CC(=O)C1=CCC(C(C)C)C1 (stereo not given) has a growth inhibition of 2%. Compound CN1C(=S)C2=C(c3ccccc3)N(C)C(=S)C2=C1c1ccccc1 has a growth inhibition of 26.1%. For CCOC(=O)c1[nH]n(-c2ccccc2)c(=O)c1C=NC(=S)c1cccnc1, the growth inhibition was -16.5%. O=C(CSc1nc(-c2ccccc2)c(-c2ccccc2)[nH]1)NNC(=S)Nc1ccccc1 showed a growth inhibition of 3%. In the case of OCCN(CCO)c1ncnc2c1ncn2-c1ccc(CCCl)cc1, the growth inhibition is reported as 0.1%. With O=C(O)c1cc(-c2ccccc2)nc2cc(Cl)ccc12 the growth inhibition was 25.6%. In the case of C1=N/C=C\C=C/c2ccc[n+](CCCCC[n+]3ccccc3-c3ccccn3)c21, the growth inhibition is reported as 75.2% (active). Brc1ccccc1C(Nc1nncs1)Nc1nncs1 gave a growth inhibition of 8.35%. CC(=O)Nc1ccc(S(=O)(=O)CCS(=O)(=O)c2ccc(NC(C)=O)cc2)cc1 showed a growth inhibition of -9.45%. In the case of Nc1ccc(S(=O)(=O)NC(=O)NCc2ccccc2)cc1, the growth inhibition is reported as -9.55%. Compound COc1ccc(NC(=O)CSc2nnc(-c3ccc(NC(C)=O)cc3)o2)cc1 has a growth inhibition of 0.55%. With CCc1cccc(C)c1N1C(=O)C(=O)C(c2nc3ccccc3o2)C(=O)C1=O the growth inhibition was 34.5%. CCCCCC(=O)NCCCOC showed a growth inhibition of -8.9%. Fc1ccc2nncc(/C=C/c3ccccn3)c2c1 gave a growth inhibition of 19.4%. Work on C(=C/c1ccccc1)/CN1CCCCC1 yielded a growth inhibition of 29.4%. For CC(C)=CCCC(C)C=O (stereo not given), the growth inhibition was 1.3%. Compound CC1(C)OC(C2SCCS2)C2OC(=O)C(O[Si](C)(C)C(C)(C)C)C2O1 (stereo not given) has a growth inhibition of -1.5%. In the case of NC(CSSCC(NC(=O)CNC(=O)OCc1ccccc1)C(=O)O)C(=O)O (stereo not given), the growth inhibition is reported as 2%. Compound O=C1C2C3CC(C4C5C=CC(C5)C34)C2C2C3CC(C12)C1C2C=CC(C2)C31 (stereo not given) has a growth inhibition of -24.4%. CCCCCCCCCCCCCCCCCC(=O)c1ccc(OC)c(OC)c1 gave a growth inhibition of -1.25%. With CCN1CCCC(Cl)C1 (stereo not given) the growth inhibition was 5.95%. CC(C)n1cnc2c(=O)[nH]c(=O)[nH]c21 gave a growth inhibition of 2.9%. Work on CC(C)C(NC(=O)C1CCCN1)P(=O)(O)O (stereo not given) yielded a growth inhibition of 5.9%. Compound Cc1ccc2[nH]c(=O)cc(C)c2c1 has a growth inhibition of 30.8%.
